Consider 35 molecules from PubChem BioAssay (EPA / NIEHS).

Results filed as inconclusive are left out. The source made the active and inactive calls. Rule for the calls, unless noted: active = hit-call score of the fitted dose curve at least 0.9, where 1 is the maximum; inconclusive = response in the unintended direction; inactive = score below 0.9.

Tested on in the first test: not listed separately
Kind of test: CCTE_Deisenroth_5AR_NBTE_acceptor: CCTE's 5alpha-reductase NanoBRET Target Engagement Assay - Autofluorescence Screen, Deisenroth Lab (AID 2284321; active = hit-call score of the fitted dose curve at least 0.9, where 1 is the maximum; inactive = score below 0.9;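 note: compound fluorescence in the acceptor channel under 460 nm excitation flags autofluorescence artifacts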). The note with it: actives raise or lower the signal. The procedure, abridged: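 Autofluorescence check: ToxCast chemicals, nominal 100 uM, excitation 460 nm, n=3 runs. Acceptor fluorescence endpoint, bidirectional fit relative to DMSO. Parent assay in HEK293T, 5 h post-dose.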
As to `CCC[CH2][Sn]([Cl])([CH2]CCC)[CH2]CCC`, the AC50 is 4.25 µM (active).

As for `CCCCCCCCn1sccc1=O`, the AC50 is 73.2 µM (active).

Take `Cc1ccc(N)c(N)c1`: the AC50 was 50 µM (active).

As to `Cc1cc(N=Nc2ccccc2C)ccc1N`, the AC50 is 38.4 µM (active).

Regarding `[Cl-].[Cl-].[Hg+2]`, the AC50 is 73.3 µM (active).

For the molecule `C[C@]12C=CC3=C4CCC(=O)C=C4CC[C@H]3[C@@H]1CC[C@@H]2O`, the call was inactive.

`Nc1ccc(N=Nc2ccccc2)cc1`: the call was inactive.

Regarding `CC(C)(O)c1cnn2c(-c3ccc(F)c(-c4c(F)cccc4C#N)c3)cnc2n1`, the molecule was called inactive.

`c1ccc2c(c1)-c1cccc3cccc-2c13`: the outcome was inactive.

Consider `COc1cc(C=O)cc2c1[C@H](COC(N)=O)[C@]1(OC(C)=O)ON2C[C@H]2[C@@H]1N2C(C)=O`, for which the call was inactive.

Tested on in a further test: not listed separately
Briefly: VALA_TUBHUV_Antagonist_TubuleLength: VALA Sciences human Umbilical Vein Endothelial Tubule Formation (TUBHUV) Antagonism Assay (AID 2284325).
Settings: not given
As for the experimental part: VALA_TUBHUV_Antagonist is a cell-based, multiplexed assay that uses human umbilical vein endothelial cells (HUVEC). Measurements were taken 72 hours after chemical dosing in a 96-well plate.VALA_TUBHUV_Antagonist_TubuleLength is the one of two assay components measured from the VALA_TUBHUV_Antagonist assay. It is designed to make measurements of tubulogenesis, a form of morphology reporter, as detected with fluorescence intensity signals by HCS Fluorescent Imaging technology. This VALA_TUBHUV_Antagonist assay was designed to detect chemical suppression of tubulogenesis, i.e. antagonism.Data from the assay component VALA_TUBHUV_Antagonist_TubuleLength was analyzed at the endpoint, VALA_TUBHUV_Antagonist_TubuleLength, in the positive analysis fitting direction relative to DMSO as the negative control and baseline of activity. Using a type of morphology reporter, loss-of-signal activity can be used to understand developmental effects. To generalize the intended target to other relatable targets, this assay endpoint is annotated to the neurodevelopment intended target family, where the subfamily is tubulogenesis.
[…]
Take `O=P(OCCCl)(OCCCl)OCCCl`: the result was inactive.

Turning to `CO[C@@H]1[C@H](OC(=O)NC(=O)CCl)CC[C@]2(CO2)[C@H]1[C@@]1(C)O[C@@H]1CC=C(C)C`, the molecule was classed as inactive.

As for `Oc1ccc2ccc3cccc4ccc1c2c34`, the molecule was called inactive.

Tested on in a further test: not listed separately
Briefly: TAMU_PeakParms_SingleDonor1434_Asystole: Texas A&M University (TAMU) 1.5-hr Human Induced Pluripotent Stem Cell (iPSC)-derived Cardiomyocytes Calcium (Ca+2) Flux Assay for Cardiotoxicity: Asystole (quiescence of beating) (AID 2284328).
Settings: not given
The procedure, abridged:
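Donor 1434 iPSC-cardiomyocytes exposed 90 min at 37C, 5% CO2, to 0.2, 1, 10 and 100 uM in 0.5% DMSO. Ca2+ dye fluorescence gave average peak frequency; POD is EC95, a 95% beat-rate drop versus controls.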
For `c1ccc(N=Nc2ccccc2)cc1`, the result was inactive.

Take `Clc1ccc(C(c2ccc(Cl)cc2)C(Cl)(Cl)Cl)cc1`: the outcome was inactive.

For the molecule `CCCCCCCCn1sccc1=O`, the result was inactive.

As for `CC(C)(C)C(O)(CCc1ccc(Cl)cc1)Cn1cncn1` (centres undefined), the result was inactive.

As for `ClC1=C(Cl)[C@]2(Cl)[C@H]3[C@H]([C@@H]4C=C[C@H]3C4)[C@@]1(Cl)C2(Cl)Cl`, the outcome was inactive.

Tested on in the next test: not listed separately
Kind of test: IUF_NPC1_cytotoxicity_72hr: Cytotoxicity Assessment at 72 hours in the Leibniz Research Institute for Environmental Medicine (IUF) Neural Progenitor Cell Proliferation Assay (NPC1) (AID 2284332).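 Note: rising LDH signal means more cytotoxicity.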
Settings: not given
The method, boiled down:
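Human fetal neural progenitor spheres (0.3 mm) in EGF/FGF proliferation medium, 37C, exposed 72 h without renewal. LDH release in supernatant read by resorufin fluorescence; gain of signal scored relative to dynamic range.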
Take `CCC[CH2][Sn]([Cl])([CH2]CCC)[CH2]CCC`: the AC50 is 637 nM (active).

For the molecule `OCCOCCO`, the molecule was classed as inactive.

With `O=P(OCCCl)(OCCCl)OCCCl`, the outcome was inactive.

Turning to `[O-][Cl+]O`, the molecule was called inactive.

On to `CNC(=O)Oc1cccc2c1OC(C)(C)C2`, for which the outcome was inactive.

With `COP(=S)(OC)SCN1C(=O)c2ccccc2C1=O`, the result was inactive.

In the case of `CC(C)(C)C(O)(CCc1ccc(Cl)cc1)Cn1cncn1` (centres undefined), the molecule was classed as inactive.

As for `COC(=O)Nc1nc2ccccc2[nH]1`, the molecule was classed as inactive.

For the molecule `CCCCOC(=O)c1ccccc1C(=O)OCc1ccccc1`, the molecule was classed as inactive.

Tested on in the next test: not listed separately
Kind of test: VALA_TUBIPS_Antagonist_CellCount: Viability Assessment in the VALA Sciences human iPS-derived Endothelial Tubule Formation (TUBIPS) Antagonism Assay (AID 2284335).
Settings: not given
Regarding `O=P(OCCCl)(OCCCl)OCCCl`, the molecule was classed as inactive.

`CO[C@@H]1[C@H](OC(=O)NC(=O)CCl)CC[C@]2(CO2)[C@H]1[C@@]1(C)O[C@@H]1CC=C(C)C`: the call was inactive.

For `Oc1ccc2ccc3cccc4ccc1c2c34`, the molecule was called inactive.

Tested on in a further test: not listed separately
Kind of test: VALA_MIGHUV1_ScratchOnly_WoundArea: VALA Sciences human Umbilical Vein Endothelial Cell Migration (MIGHUV) Assay, Area of Scratch Wound Inhibited Recovery (AID 2284336).
Settings: not given
The procedure, abridged: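 HUVEC monolayers (9000 cells/well) were scratched after 24 h, dosed within 30 min (six concentrations, triplicate, 0.1% DMSO), allowed 24 h recovery, then fixed. Hoechst-stained nuclei in the wound imaged; cytochalasin D as reference.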
Consider `O=P(OCCCl)(OCCCl)OCCCl`, for which the outcome was inactive.

Take `Clc1ccc(Cl)c(Cl)c1`: the call was inactive.

With `CO[C@@H]1[C@H](OC(=O)NC(=O)CCl)CC[C@]2(CO2)[C@H]1[C@@]1(C)O[C@@H]1CC=C(C)C`, the result was inactive.

Tested on in another test: not listed separately
Briefly: VALA_TUBHUV_Agonist_TubuleLength: VALA Sciences human Umbilical Vein Endothelial Tubule Formation (TUBHUV) Agonism Assay (AID 2284337).
Settings: not given
The procedure, abridged: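 HUVEC co-cultured with fibroblasts (1:3) 3 days in 10 ng/ml VEGF, then 3 days with compound plus VEGF; 0.1 % DMSO neutral control. Fixed, nuclear and CD31 stained; tubule length by fluorescence imaging.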
With `O=P(OCCCl)(OCCCl)OCCCl`, the molecule was classed as inactive.

Take `CO[C@@H]1[C@H](OC(=O)NC(=O)CCl)CC[C@]2(CO2)[C@H]1[C@@]1(C)O[C@@H]1CC=C(C)C`: the call was inactive.

Take `Oc1ccc2ccc3cccc4ccc1c2c34`: the outcome was inactive.

Tested on in a further test: not listed separately
Briefly: CCTE_Mundy_HCI_iCellGluta_NOG_NeuronCount: CCTE's Neurite Outgrowth Assay in iCellGluta cells for Neuron Count, Mundy Lab (AID 2284340).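 Note: cells fixed about 48 h after compound addition.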
Settings: not given
The procedure, abridged:
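Neuron count read by automated high-content imaging of Hoechst 33342 and betaIII-tubulin/Alexa Fluor-488 labelling in human iPSC glutamatergic neurons. Activity fitted relative to DMSO.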
`CCC[CH2][Sn]([Cl])([CH2]CCC)[CH2]CCC`: the AC50 was 0.257 µM (active).

In the case of `[O-][Cl+]O`, the call was inactive.

On to `CC(C)COC(=O)c1ccccc1C(=O)OCC(C)C`, for which the outcome was inactive.

Take `CN(C)[C@@H]1C(=O)C(C(N)=O)=C(O)[C@@]2(O)C(=O)C3=C(O)c4c(O)cccc4[C@@](C)(O)[C@H]3C[C@@H]12`: the molecule was called inactive.

For `CNC(=O)Oc1cccc2c1OC(C)(C)C2`, the molecule was called inactive.

Regarding `COP(=S)(OC)SCN1C(=O)c2ccccc2C1=O`, the AC50 was 80.7 µM (active).

Turning to `COC(=O)Nc1nc2ccccc2[nH]1`, the molecule was called inactive.

Turning to `CCCCOC(=O)c1ccccc1C(=O)OCc1ccccc1`, the outcome was inactive.

Tested on in another test: not listed separately
Briefly: CCTE_Mundy_HCI_iCellGluta_NOG_NeuriteCount: CCTE's Neurite Outgrowth Assay in iCellGluta cells for Neurite Count, Mundy Lab (AID 2284342).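 Note: chemical exposure about 48 hours starting 2 hours after plating.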
Settings: not given
Regarding `CCC[CH2][Sn]([Cl])([CH2]CCC)[CH2]CCC`, the AC50 is 0.183 µM (active).

For `[O-][Cl+]O`, the molecule was called inactive.

Regarding `CC(C)COC(=O)c1ccccc1C(=O)OCC(C)C`, the molecule was called inactive.

Consider `CN(C)[C@@H]1C(=O)C(C(N)=O)=C(O)[C@@]2(O)C(=O)C3=C(O)c4c(O)cccc4[C@@](C)(O)[C@H]3C[C@@H]12`, for which the result was inactive.

Consider `CNC(=O)Oc1cccc2c1OC(C)(C)C2`, for which the molecule was classed as inactive.

As for `COP(=S)(OC)SCN1C(=O)c2ccccc2C1=O`, the AC50 was 83.8 µM (active).

With `COC(=O)Nc1nc2ccccc2[nH]1`, the result was inactive.

As for `CCCCOC(=O)c1ccccc1C(=O)OCc1ccccc1`, the result was inactive.

Another test concerns SERPINA7 (gene 6906). Kind of test: CCTE_GLTED_hTBG: CCTE's human Thyroxine-binding Globulin (TBG) Inhibition Assay, Great Lakes Toxicology and Ecology Division (GLTED) Lab (AID 2284343).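 Note: active chemicals lower fluorescence versus DMSO baseline by displacing probe.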
Settings: not given
The procedure, abridged:
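Human TBG incubated 2 h with test chemical; displacement of ANSA probe read by fluorescence, 380 nm excitation/475 nm emission. Loss of signal relative to DMSO.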
As for `Nc1ccc(Oc2ccc(N)cc2)cc1`, the AC50 was 25.3 µM (active).

Take `O=C(Nc1ccccc1)c1ccccc1I`: the AC50 was 15.7 µM (active).

In the case of `c1ccc(N=Nc2ccccc2)cc1`, the AC50 is 50 µM (active).

Turning to `CCCCCOC(=O)c1ccccc1C(=O)OCCCCC`, the AC50 is 7.46 µM (active).

Turning to `c1ccc(NNc2ccccc2)cc1`, the AC50 is 39.1 µM (active).

`Brc1ccc(Oc2ccccc2)cc1`: the AC50 was 45.4 µM (active).

In the case of `CC(C)COC(=O)c1ccccc1C(=O)OCC(C)C`, the AC50 is 16.1 µM (active).

In the case of `Cc1cc(N=Nc2ccccc2C)ccc1N`, the AC50 was 4.38 µM (active).

`[Cl-].[Cl-].[Hg+2]`: the AC50 was 27.6 µM (active).

With `CS(=O)(=O)NC(=O)c1cc(Oc2ccc(C(F)(F)F)cc2Cl)ccc1[N+](=O)[O-]`, the AC50 is 16.1 µM (active).

In the case of `Nc1cc(Cl)cc(C(=O)O)c1Cl`, the molecule was classed as inactive.

With `Nc1ccc([N+](=O)[O-])cc1`, the AC50 is 41.4 µM (active).

On to `COP(=S)(OC)SCN1C(=O)c2ccccc2C1=O`, for which the AC50 is 37.5 µM (active).

In the case of `CC(C)(C)C(O)(CCc1ccc(Cl)cc1)Cn1cncn1` (centres undefined), the AC50 was 26.9 µM (active).

In the case of `Nc1ccc(N=Nc2ccccc2)cc1`, the AC50 was 20.9 µM (active).

Turning to `O=[N+]([O-])c1ccc(Oc2ccc(Cl)cc2Cl)cc1`, the AC50 is 5.39 µM (active).

For `CCCCOC(=O)c1ccccc1C(=O)OCc1ccccc1`, the AC50 is 2.23 µM (active).
